Measurements from PubChem BioAssay AID1159580 (chemical genetic matrix, 2015).
Among all 5,500 compounds or so, about 2,000 (36%) were called active. Not shown: some 18% with an inconclusive outcome. Cut-off read from the data, not from the text of the source: active = normalized growth mostly below about 0.91 (no sharp cut-off); inconclusive = no clear call, values can overlap the other calls; inactive = mostly above about 0.92. The list shows a part of the results.

Experiment: chemical genetic growth profiling, strain panel (AID 1159580);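 note: tested at 20 µM; growth read once vehicle control cultures reached saturation at 30 °C; 1 = growth at the plate median or of vehicle wells; lower values mean less growth of the strain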
Conditions: S. cerevisiae deletion strains, growth OD

Measured: normalized growth

CC(C)c1c(C(=O)c2ccccc2)c(-c2ccccc2)c(-c2ccc(F)cc2)n1CC[C@@H](O)C[C@@H](O)CC(=O)O
inactive: locus YAL030W, strain snc1, active compounds read low 0.94 | locus YBR009C, strain hhf1, active compounds read low 0.924 | locus YBR171W, strain sec66, active compounds read low 0.984 | locus YCL011C, strain gbp2, active compounds read low 0.942 | locus YCL069W, strain vba3, active compounds read low 0.934 | locus YDL005C, strain med2, active compounds read low 0.987 | locus YDL040C, strain nat1, active compounds read low 0.99 | locus YDR001C, strain nth1, active compounds read low 0.957 | locus YDR159W, strain sac3, active compounds read low 0.882 | locus YDR195W, strain ref2 1.04 | locus YDR297W, strain sur2, active compounds read low 0.946 | locus YDR335W, strain msn5, active compounds read low 0.919 | locus YDR392W, strain spt3, active compounds read low 1.01 | locus YEL037C, strain rad23, active compounds read low 0.935 | locus YEL061C, strain CIN8 (second series), active compounds read low 0.955 | locus YER016W, strain bim1, active compounds read low 0.949 | locus YER111C, strain swi4, active compounds read low 0.981 | locus YER155C, strain BEM2 (second series), active compounds read low 0.917 | locus YGL167C, strain pmr1, active compounds read low 1 | locus YGL173C, strain kem1, active compounds read low 0.907 | locus YGL227W, strain vid30, active compounds read low 0.962 | locus YGL240W, strain doc1, active compounds read low 0.981 | locus YJL095W, strain BCK1 (second series), active compounds read low 0.957 | locus YJL115W, strain asf1, active compounds read low 0.953 | locus YJL129C, strain trk1, active compounds read low 0.916 | locus YJL164C, strain tpk1, active compounds read low 0.922 | locus YJL166W, strain qcr8, active compounds read low 0.926 | locus YKL160W, strain elf1, active compounds read low 0.921 | locus YKR026C, strain gcn3, active compounds read low 0.952 | locus YKR091W, strain srl3, active compounds read low 0.98 | locus YLL026W, active compounds read low 0.937 | locus YLL041C, strain sdh2, active compounds read low 0.981 | locus YLR027C, strain aat2, active compounds read low 0.933 | locus YLR258W, strain gsy2, active compounds read low 0.932 | locus YLR262C, strain YPT6 (second series), active compounds read low 0.973 | locus YLR320W, strain mms22, active compounds read low 0.899 | locus YLR342W, strain FKS1, active compounds read low 0.94 | locus YLR384C, strain iki3, active compounds read low 0.959 | locus YML120C, strain ndi1, active compounds read low 0.93 | locus YMR058W, strain fet3, active compounds read low 0.909 | locus YMR129W, active compounds read low 0.946 | locus YMR205C, strain PFK2, active compounds read low 0.946 | locus YNL071W, strain lat1, active compounds read low 0.939 | locus YNL209W, strain ssb2, active compounds read low 0.939 | locus YNL248C, strain rpa49, active compounds read low 1.02 | locus YNL322C, strain KRE1 (second series), active compounds read low 0.977 | locus YNR049C, strain mso1, active compounds read low 0.952 | locus YOR080W, strain dia2, active compounds read low 0.939 | locus YOR106W, strain vam3, active compounds read low 0.877 | locus YOR265W, strain rbl2, active compounds read low 0.95 | locus YOR290C, strain snf2, active compounds read low 0.895 | locus YPL078C, strain atp4, active compounds read low 0.908 | locus YPL106C, strain sse1, active compounds read low 1.11 | locus YPL240C, strain hsp82, active compounds read low 0.971

COc1cc2c(cc1OC)C(C)N(C(=O)c1sc3ccccc3c1Cl)CC2 (stereo not given)
inactive: locus YAR019C, strain CDC15, active compounds read low 0.981 | locus YBL105C, strain PKC1, active compounds read low 0.975 | locus YBR135W, strain CKS1, active compounds read low 0.97 | locus YBR136W, strain MEC1, active compounds read low 0.975 | locus YBR160W, strain CDC28, active compounds read low 0.968 | locus YDL017W, strain CDC7, active compounds read low 0.98 | locus YDL028C, strain MPS1, active compounds read low 0.982 | locus YDL101C, strain DUN1, active compounds read low 0.982 | locus YDL108W, strain KIN28, active compounds read low 0.974 | locus YDL132W, strain cdc53, active compounds read low 0.974 | locus YDL214C, strain PRR2, active compounds read low 0.928 | locus YDR052C, strain DBF4, active compounds read low 0.989 | locus YDR054C, strain cdc34, active compounds read low 0.972 | locus YDR226W, strain ADK1, active compounds read low 0.975 | locus YDR477W, strain SNF1, active compounds read low 0.934 | locus YER123W, strain YCK3, active compounds read low 0.9 | locus YER133W, strain GLC7, active compounds read low 0.936 | locus YFL009W, strain cdc4, active compounds read low 0.972 | locus YFL029C, strain CAK1, active compounds read low 0.968 | locus YFR003C, strain YPI1, active compounds read low 0.978 | locus YFR019W, strain FAB1, active compounds read low 0.943 | locus YFR028C, strain CDC14, active compounds read low 0.977 | locus YGR040W, strain KSS1, active compounds read low 0.899 | locus YGR052W, strain FMP48, active compounds read low 0.981 | locus YGR092W, strain DBF2, active compounds read low 0.921 | locus YHR030C, strain SLT2, active compounds read low 0.93 | locus YHR079C, strain IRE1, active compounds read low 0.933 | locus YHR082C, strain KSP1, active compounds read low 0.958 | locus YHR205W, strain SCH9, active compounds read low 0.976 | locus YIL147C, strain SLN1, active compounds read low 0.984 | locus YJL095W, strain BCK1, active compounds read low 0.947 | locus YJL128C, strain PBS2, active compounds read low 0.955 | locus YJL157C, strain FAR1, active compounds read low 0.912 | locus YJR016C, strain ILV3, active compounds read low 0.97 | locus YJR066W, strain TOR1 (second series), active compounds read low 0.891 | locus YJR066W, strain TOR1, active compounds read low 0.983 | locus YKL048C, strain ELM1, active compounds read low 0.928 | locus YKL067W, strain YNK1, active compounds read low 0.943 | locus YKL101W, strain HSL1, active compounds read low 0.897 | locus YKL193C, strain SDS22, active compounds read low 0.981 | locus YKL203C, strain TOR2, active compounds read low 0.959 | locus YLR113W, strain HOG1, active compounds read low 0.865 | locus YLR133W, strain CKI1, active compounds read low 0.916 | locus YLR403W, strain SFP1, active compounds read low 0.906 | locus YML070W, strain DAK1, active compounds read low 0.912 | locus YMR001C, strain CDC5, active compounds read low 0.975 | locus YMR205C, strain PFK2 (second series), active compounds read low 0.948 | locus YMR277W, strain FCP1, active compounds read low 0.978 | locus YNL006W, strain LST8, active compounds read low 0.99 | locus YNL020C, strain ARK1, active compounds read low 0.922 | locus YNL161W, strain CBK1, active compounds read low 0.97 | locus YNL183C, strain NPR1, active compounds read low 0.948 | locus YNL207W, strain RIO2, active compounds read low 0.978 | locus YNL222W, strain SSU72, active compounds read low 0.966 | locus YNL307C, strain MCK1 (second series), active compounds read low 0.911 | locus YOL078W, strain AVO1, active compounds read low 0.972 | locus YOL136C, strain PFK27, active compounds read low 0.906 | locus YOR061W, strain CKA2, active compounds read low 0.914 | locus YOR119C, strain RIO1, active compounds read low 0.982 | locus YOR231W, strain MKK1, active compounds read low 0.891 | locus YOR329C, strain SCD5, active compounds read low 0.978 | locus YPL031C, strain PHO85, active compounds read low 0.927 | locus YPL153C, strain RAD53, active compounds read low 0.905 | locus YPL204W, strain HRR25, active compounds read low 0.905 | locus YPL209C, strain IPL1, active compounds read low 0.968 | locus YPL256C, strain CLN2, active compounds read low 0.894 | locus YPR025C, strain CCL1, active compounds read low 0.976 | locus YPR106W, strain ISR1, active compounds read low 0.963 | locus YPR111W, strain DBF20, active compounds read low 0.949 | strain NNK1, active compounds read low 0.972 | strain TSCII, active compounds read low 0.969
